A number with no mark means an inactive call. Activity calls are given as the source filed them. The rule behind the calls is not given here.
What follows are molecules tested on HIV-1 nucleocapsid protein NCp7 (binding to TG oligonucleotide) (assay: HIV Nucleocapsid (AID 346;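 note: potency is for inhibitors that block NC binding and lower polarization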)). Conditions: HIV-1 NC / fluorescein-TGTGTGTG probe, fluorescence polarization.
Procedure, shortened: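 HIV-1 NC (100 nM) binding to fluorescein-labelled ssDNA TG4xF (10 nM) in Hepes pH 7.5, 250mM NaCl, 1uM ZnCl2, TCEP and 2-mercaptoethanol; compounds pin-transferred, 1 hr room temperature, fluorescence polarization read on CCD imager.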
Potency is the fitted concentration of half-maximal effect.

SMILES	Potency
O=C(Oc1ccccc1)N1CCC[C@@]2(CCN(c3ccccc3)C2)C1	> 20 µM
CN(C)C(=O)c1ccc(-c2cc(NCc3cccnc3)ncn2)cc1	> 20 µM
COCCNc1nc(-c2cccc(OC)c2)nc2ccccc12	> 20 µM
COCCn1c(=O)c(-c2ccccc2)nc2cnc(Nc3ccccc3)nc21	> 20 µM
COc1cccc(Cn2c(=O)cnc3cnc(Nc4ccccc4)nc32)c1	4.95 µM (active)
COc1ccc(Oc2ncc3nc(-c4ccc(Cl)cc4)c(=O)n(CCC#N)c3n2)cc1	> 20 µM
COc1ccc(-c2nc3cnc(N4CCOCC4)nc3n(-c3ccc(OC)cc3)c2=O)cc1	> 20 µM
COc1cccc(Nc2ncc3nc(-c4cc(F)cc(F)c4)c(=O)n(CCC#N)c3n2)c1	> 20 µM
COc1cccc(Nc2ncc3nc(-c4cn(C)c5ccccc45)c(=O)n(CCC#N)c3n2)c1	> 20 µM
CNc1cc(-c2ccccc2CN(C)C)ncn1	> 20 µM
O=C(Oc1ccccc1)N1CCC2(CC1)CN(c1ccccc1)C2	> 20 µM
COCCn1c(=O)c(-c2ccccc2)nc2cnc(OC)nc21	> 20 µM
CS(=O)(=O)N1CCC2(CCN(c3ccncc3)CC2)CC1	> 20 µM
COc1ccc(-n2c(=O)cnc3cnc(Oc4cccc(Cl)c4)nc32)cc1	> 20 µM
O=S(=O)(c1ccccc1)N1CCC[C@@]2(CCN(Cc3cc(C(F)(F)F)cc(C(F)(F)F)c3)C2)C1	> 20 µM
N#CCCn1c(=O)c(-c2cccs2)nc2cnc(OCc3ccccc3)nc21	> 20 µM
COc1ccccc1CN1CCC2(CC1)CCN(S(C)(=O)=O)CC2	> 20 µM
O=c1c(-c2cccs2)nc2cnc(Oc3ccccc3)nc2n1-c1ccccc1	> 4 µM
COc1ccc(C(=O)N2CCC3(CCN(Cc4nccs4)CC3)CC2)cc1	> 20 µM
O=S(=O)(c1ccccc1)N1CCC[C@@]2(CCN(c3ccccc3)C2)C1	> 20 µM

SMILES	Potency
COc1cccc(-c2nccc(NCc3cccs3)n2)c1	> 20 µM
O=C(c1ccncc1)N1CCC2(CCCN(C(c3ccccc3)c3ccccc3)C2)CC1	> 20 µM
COc1ccc(Oc2ncc3nc(-c4ccc(Cl)cc4)c(=O)n(C[C@H]4CCCO4)c3n2)cc1	> 20 µM
FC(F)(F)c1ccccc1-c1ccc2ncnc(NC3CCNCC3)c2c1	> 20 µM
COc1ccc2[nH]cc(CCNc3cc(-c4ccc5c(c4)OCO5)ncn3)c2c1	> 20 µM
N#Cc1cccc(NC(=O)N2CC[C@@]3(CCCNC3)C2)c1	> 20 µM
CCNc1ncc2nc(-c3ccc(F)cc3)c(=O)n(-c3ccccc3)c2n1	> 20 µM
c1ccc(Nc2cc(-c3ccoc3)ncn2)cc1	> 20 µM
COc1ccc2[nH]cc(CCNc3nc(-c4cccc(NS(C)(=O)=O)c4)nc4ccccc34)c2c1	> 20 µM
CC(=O)N1CCC[C@@]2(CCN(c3ccncc3)C2)C1	> 20 µM
COCC(=O)N1CCC[C@@]2(CCN(c3ncccn3)C2)C1	> 20 µM
COc1cccc(Cn2c(=O)c(-c3ccc(Cl)cc3)nc3cncnc32)c1	> 20 µM
Cn1c(=O)c(-c2ccc(F)cc2)nc2cnc(N3CCOCC3)nc21	> 20 µM
CN(C)c1ncnc2ccc(-c3cccc(NS(C)(=O)=O)c3)cc12	> 20 µM
COc1ccc(Oc2ncc3nc(-c4cccc(C#N)c4)c(=O)n(CCC#N)c3n2)cc1	> 20 µM
COc1ncc2nc(CCc3ccccc3)c(=O)n(C3CC3)c2n1	> 20 µM
CN(C)c1ncc2nc(-c3ccc(Cl)cc3)c(=O)n(C)c2n1	> 20 µM
CCNc1ncc2nc(CCc3ccccc3)c(=O)n(-c3ccc(OC)cc3)c2n1	> 20 µM
Cc1noc(C)c1C(=O)N1CCC2(CC1)CN(c1ccccc1)C2	> 20 µM

Reference: PubChem BioAssay (NCATS)
